These results are taken from PubChem BioAssay (NCI).

Molecules are shown by their SMILES. This is part of a sample that, as a whole, favours compounds with a hit. Of some 83,000 tested, about 20% had one in any assay.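 For each line, cells grew in 96-well plates with the test compound present at a single concentration for 48 hours.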 Calls of active or inactive are those of the source. How the source made its calls: active means growth percent below 10; inactive means the rest.

Holding throughout (experiment): NCI-60 one-dose screen, 48 h (100 = growth as untreated, 0 = no growth, -100 = all killed)
Details in all cases: 10 µM unless noted

In experiment [1] the test system is NCI-H23 lung.
The subject of experiment [2] is NCI-H226 lung.
For experiment [3], the system named is NCI-H322M lung.
Experiment [4] relates to NCI-H460 lung.
Experiment [5] deals with HOP-92 NSCLC.
Experiment [6] concerns NCI-H522 lung.
In experiment [7] the test system is A549/ATCC NSCLC.
In experiment [8] the test system is 786-0 renal.
Experiment [9] deals with COLO 205 colon.
The test system of experiment [10] is DU-145 prostate.
Experiment [11] deals with K-562 leukemia.
In experiment [12] the test system is MALME-3M melanoma.
For experiment [13], the system named is MDA-MB-231 breast.
The test system of experiment [14] is RXF 393 renal.
Experiment [15] has as its system SF-268 CNS.
Experiment [16] concerns SF-295 CNS.
Experiment [17] concerns SF-539 CNS.
In experiment [18] the test system is UACC-257 melanoma.
The test system of experiment [19] is M14 melanoma.
For experiment [20], the system named is HOP-62 NSCLC.

As for `CCOP(=O)(OCC)OC[C@]12CCC(C)(C)CC1C1=CC[C@@H]3[C@@]4(C)CCCNC(C)(C)[C@@H]4CC[C@@]3(C)[C@]1(C)CC2` (stereo partly specified), the growth in experiment [1] was 85.2% (inactive); in experiment [2] it was 89% (inactive); in experiment [3], 95.7% (inactive); in experiment [4] it was 55.1% (inactive); in [5], 64.8% (inactive); in experiment [6] it was 90.2% (inactive). Also, the growth was 70.8% (inactive) in [7]; 69.4% (inactive) in experiment [8]; 3.12% (active) in [9]; 82.6% (inactive) in experiment [10]; 2.53% (active) in experiment [11]; 103% (inactive) in [12]. Also, the growth in [13] is 81.1% (inactive); in experiment [14], 64% (inactive); in [15], 80.2% (inactive); in experiment [16], 99.3% (inactive); in [17], 86.3% (inactive); in experiment [18], 98.2% (inactive). Besides, the growth in [19] is 83.3% (inactive).

In the case of `Cc1ccc2c(n1)C(=O)C(Cl)=C(Nc1cccc(C(F)(F)F)c1)C2=O`, the growth in experiment [1] was 52.3% (inactive); in experiment [2], 73.3% (inactive); in experiment [3], 108% (inactive); in [4] it was 101% (inactive); in experiment [5], 107% (inactive); in experiment [6], -28.8% (active). Also, the growth was 105% (inactive) in experiment [7]; 85.8% (inactive) in experiment [8]; 106% (inactive) in experiment [9]; 98.7% (inactive) in experiment [10]; 3.08% (active) in [11]; -5.42% (active) in [12]. Further, the growth was 54.7% (inactive) in experiment [13]; -1.18% (active) in [14]; 100% (inactive) in [15]; 110% (inactive) in [16]; 106% (inactive) in experiment [17]; -4.17% (active) in [18]. Besides, the growth in experiment [19] was 80.4% (inactive).

Take `CCCCOc1ccc(S(=O)(=O)N2CCN(c3nc(C)cc(N4CCOCC4)n3)CC2)cc1`: the growth is 41.7% (inactive) in [1]; 67.2% (inactive) in experiment [2]; 62.2% (inactive) in experiment [3]; 1.22% (active) in experiment [4]; 18.2% (inactive) in experiment [5]; 88.8% (inactive) in experiment [6]. The growth was 27.3% (inactive) in [7]; 33.4% (inactive) in experiment [8]; 5.81% (active) in experiment [9]; 16.6% (inactive) in experiment [10]; 44.3% (inactive) in experiment [11]; 107% (inactive) in experiment [12]. Also, the growth was 3.79% (active) in experiment [13]; 85% (inactive) in experiment [14]; 3.91% (active) in experiment [15]; -22.5% (active) in [16]; 75.9% (inactive) in [17]; -47.2% (active) in experiment [18]. Further, the growth in experiment [19] is -15.9% (active).

As to `C=C(C)[C@@H]1CC[C@]2(COCCCNCCCN)CC[C@]3(C)[C@H](CC[C@@H]4[C@@]5(C)CC[C@H](O)C(C)(C)[C@@H]5CC[C@]43C)[C@@H]12`, the growth in experiment [1] is -64.7% (active); in experiment [2], 4.38% (active); in experiment [3] it was -90.2% (active); in experiment [4], -77.3% (active); in experiment [5], -76.2% (active); in experiment [6] it was -54.6% (active). Also, the growth in [7] is -48.7% (active); in [8] it was -81.3% (active); in [9] it was -65.9% (active); in experiment [10], -80.8% (active); in experiment [11], -9.9% (active); in experiment [12], -83.8% (active). The growth in [13] is -86.3% (active); in experiment [14], -90.9% (active); in [15] it was -57.9% (active); in experiment [16], -85.2% (active); in experiment [17], -96.2% (active); in experiment [18] it was -0.281% (active). In addition, the growth in experiment [19] is -90.3% (active).

`CCOC(=O)c1c(N)c(C#N)cn1Cc1ccc(Cl)cc1Cl`: the growth in experiment [1] was 84.4% (inactive); in experiment [2], 85.1% (inactive); in experiment [3] it was 87.4% (inactive); in experiment [4] it was 81.2% (inactive); in [5], 73.1% (inactive); in experiment [6] it was 67.2% (inactive). In addition, the growth is 76.2% (inactive) in experiment [7]; 76.4% (inactive) in [8]; 106% (inactive) in experiment [9]; 93.5% (inactive) in experiment [10]; 24.8% (inactive) in experiment [11]; 85.6% (inactive) in [12]. Also, the growth in experiment [13] was 43.9% (inactive); in experiment [14], 63.1% (inactive); in experiment [15] it was 80.5% (inactive); in experiment [16] it was 80.2% (inactive); in experiment [17] it was 73.3% (inactive); in [18] it was 92.7% (inactive). Moreover, the growth in experiment [19] was 72.4% (inactive).

On to `NNc1nnc2nc(Nc3ccccc3)nc(Nc3ccc(S(N)(=O)=O)cc3)n12`, for which the growth in experiment [1] was 102% (inactive); in experiment [2], 105% (inactive); in [3], 102% (inactive); in experiment [4], 101% (inactive); in experiment [5], 119% (inactive); in experiment [7], 105% (inactive). Also, the growth in experiment [8] is 110% (inactive); in experiment [9] it was 105% (inactive); in experiment [10], 112% (inactive); in experiment [11] it was 101% (inactive); in [12] it was 101% (inactive); in experiment [13] it was 95.8% (inactive). In addition, the growth in experiment [14] was 101% (inactive); in experiment [15] it was 107% (inactive); in [16], 106% (inactive); in experiment [17] it was 96.5% (inactive); in experiment [18], 106% (inactive); in experiment [19], 108% (inactive).

As for `Cc1nc(/N=C(N)/N=C(\N)c2cccc(Br)c2)sc1C`, the growth in experiment [1] was 59.7% (inactive); in [2], 73.1% (inactive); in experiment [3], 86.2% (inactive); in experiment [4] it was 30.1% (inactive); in experiment [5] it was 88% (inactive); in [6] it was 45.7% (inactive). Further, the growth was 56.8% (inactive) in experiment [7]; 75.2% (inactive) in experiment [8]; 55.6% (inactive) in [9]; 57.9% (inactive) in experiment [10]; 15.9% (inactive) in [11]; 62% (inactive) in [12]. The growth is 76.5% (inactive) in experiment [13]; 56.9% (inactive) in experiment [14]; 80% (inactive) in experiment [15]; 8.89% (active) in experiment [16]; 37.8% (inactive) in [17]; 88.3% (inactive) in [18]. Also, the growth in [19] was 47.1% (inactive).

As to `O=C1Nc2ccc(F)cc2/C1=C\C(=O)c1ccc(NS(=O)(=O)c2ccccc2)cc1`, the growth in experiment [1] is 84.3% (inactive); in [2] it was 95.6% (inactive); in experiment [3], 93.8% (inactive); in experiment [4], 101% (inactive); in experiment [5] it was 82.7% (inactive); in experiment [6], 70.2% (inactive). Moreover, the growth is 97.4% (inactive) in [7]; 98.6% (inactive) in experiment [8]; 92.1% (inactive) in [10]; 49.1% (inactive) in experiment [11]; 79.7% (inactive) in experiment [12]; 90.4% (inactive) in [13]. Besides, the growth in [14] was 72.3% (inactive); in experiment [15], 97.9% (inactive); in [16], 96.4% (inactive); in experiment [17] it was 97.5% (inactive); in experiment [18], 95.9% (inactive); in [19] it was 90.7% (inactive).

Turning to `CC/C(=C(/c1ccc(Cl)cc1)c1ccc(OCCN)cc1)c1ccccc1`, the growth in [1] is 96% (inactive); in experiment [2], 105% (inactive); in [3], 108% (inactive); in experiment [4], 60.2% (inactive); in experiment [5], 103% (inactive); in [6], 98.1% (inactive). The growth is 86.2% (inactive) in experiment [7]; 87.9% (inactive) in experiment [8]; 18% (inactive) in experiment [9]; 82.7% (inactive) in experiment [10]; 19.7% (inactive) in experiment [11]; 94.8% (inactive) in [12]. For the same compound, the growth is 86.6% (inactive) in [13]; 92.8% (inactive) in experiment [14]; 103% (inactive) in [15]; 107% (inactive) in experiment [16]; 98.6% (inactive) in experiment [17]; 106% (inactive) in experiment [18]. For the same compound, in experiment [19], the growth was 88.7% (inactive).

As for `CSc1ccc(C(=NNS(=O)(=O)c2ccc(C)cc2)c2ccc(Cl)cc2)cc1`, the growth was 94% (inactive) in experiment [1]; 98% (inactive) in experiment [2]; 92.7% (inactive) in experiment [3]; 104% (inactive) in experiment [4]; 86.9% (inactive) in experiment [5]; 94.4% (inactive) in [6]. Besides, the growth in experiment [7] is 99.6% (inactive); in [8], 104% (inactive); in experiment [10], 108% (inactive); in [11] it was 94.6% (inactive); in experiment [12], 89.9% (inactive); in experiment [13], 104% (inactive). Further, the growth in experiment [14] is 101% (inactive); in [15], 95.3% (inactive); in experiment [16], 96.9% (inactive); in experiment [17], 102% (inactive); in experiment [18], 100% (inactive); in experiment [19] it was 103% (inactive).

`O=C(CSc1cc[n+](CCCCO)c2ccccc12)n1ccc2ccccc21`: the growth in [1] was 95.8% (inactive); in experiment [2] it was 89.6% (inactive); in [20] it was 91.8% (inactive); in experiment [4], 99.2% (inactive); in experiment [5] it was 103% (inactive); in experiment [6] it was 99.4% (inactive). Moreover, the growth in experiment [7] was 103% (inactive); in experiment [8], 108% (inactive); in [9], 106% (inactive); in experiment [10], 110% (inactive); in experiment [11] it was 98.2% (inactive); in experiment [12], 99.7% (inactive). Also, the growth in experiment [13] was 88.2% (inactive); in experiment [14] it was 107% (inactive); in experiment [15], 109% (inactive); in experiment [16], 99.7% (inactive); in [17] it was 99.2% (inactive); in experiment [18], 95.2% (inactive). Also, the growth in experiment [19] was 96.6% (inactive).
